Experimental findings from the supplement of paper PMC6897291 are described below.

Molecules are shown by their SMILES. Structures can show the parent of a compound that is named as a salt.

The subject of the assay is U-2932. In words: growth inhibition by drug plus 177Lu-lilotomab satetraxetan (1 - RLU/untreated control) (fraction); higher = stronger inhibition. To be noted: 10 nM; time (day): 3; 177Lu-lilotomab satetraxetan 1 ug/ml. In outline:
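RIVA or U-2932 cells were left untreated or pretreated for 18 h with a radiolabelled anti-CD37 antibody conjugate (~600 MBq/mg) at 0.5 µg/ml for RIVA or 1 µg/ml for U-2932. The cells were then washed and seeded at 3,000 cells/well on plates pre-printed with the Selleck Cambridge Cancer Compound library, dosed at 10/100 nM for RIVA and 10/1,000 nM for U-2932. From day 3, RealTime-Glo luminescence was read daily after 1 h at 37°C. Growth inhibition was taken as one minus RLU over the mean of the untreated no-drug wells, of which there were 48 per plate.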
For `COc1ccc(S(=O)(=O)Nc2cccnc2Nc2ccc(O)cc2)cc1`, the “growth inhibition by drug plus 177Lu-lilotomab satetraxetan” value (“growth inhibition” below) is -0.0595. The value for `C[C@]12CCC(=O)C=C1CC[C@@H]1[C@@H]2[C@@H](O)C[C@@]2(C)[C@H]1CC[C@]2(O)C(=O)CO` [Hydrocortisone (Cortisol)] was 0.0227; that for `COc1cc(OC2CCN(C)CC2)ccc1Nc1ncc2c(n1)n(C1CCCC1)c(=O)n2C` was -0.087; that for `Nc1nc(F)nc2c1ncn2[C@@H]1O[C@H](CO)[C@@H](O)[C@@H]1O` [Fludarabine (Fludara)] was 0.0486. As for `Nc1nc(Nc2ccc(S(N)(=O)=O)cc2)nn1C(=O)c1c(F)cccc1F`, the “growth inhibition” value stood at 0.0456.

Turning to `Nc1ncn([C@@H]2O[C@H](CO)[C@@H](O)[C@H]2O)c(=O)n1` [Azacitidine (Vidaza)], the “growth inhibition” value is -0.107. Turning to `COc1cc2nccc(Oc3ccc(NC(=O)NC4CC4)c(Cl)c3)c2cc1C(N)=O` [E7080 (Lenvatinib)], the “growth inhibition” value was -0.0798.

On to `Nc1ccn([C@@H]2O[C@H](CO)[C@@H](O)[C@@H]2O)c(=O)n1` [Cytarabine], for which the “growth inhibition” value is -0.0521.

In the case of `Nc1cccc2c1C(=O)N(C1CCC(=O)NC1=O)C2=O` (stereo not drawn) [Pomalidomide], the “growth inhibition” value worked out at 0.0211. Take `CN(C)c1nc(N(C)C)nc(N(C)C)n1` [Altretamine (Hexalen)]: the “growth inhibition” value was -0.146. The value for `Cc1[nH]c(/C=C2\C(=O)Nc3ccc(S(=O)(=O)N(C)c4cccc(Cl)c4)cc32)c(C)c1C(=O)N1CCN(C)CC1` was -0.0184; that for `O=C(O[C@@H]1Cc2c(O)cc(O)cc2O[C@@H]1c1cc(O)c(O)c(O)c1)c1cc(O)c(O)c(O)c1` [(-)-Epigallocatechin gallate] was -0.0356. The value for `CCc1c2c(nc3ccc(OC(=O)N4CCC(N5CCCCC5)CC4)cc13)-c1cc3c(c(=O)n1C2)COC(=O)[C@]3(O)CC` [Irinotecan HCl Trihydrate (Campto)] was 0.0165; that for `S=C(NCc1ccc2c(c1)OCO2)N1CCN(c2ncnc3c2oc2ccccc23)CC1` [Amuvatinib (MP-470)] was 0.0425. Regarding `COc1ccc2c3n(c(=NC(=O)c4cccnc4)nc2c1OC)CCN3`, the “growth inhibition” value was determined as 0.021.

For `C#Cc1cccc(Nc2ncnc3cc(OCCOC)c(OCCOC)cc23)c1` [Erlotinib HCl], the “growth inhibition” value turned out to be 0.195. Consider `Cc1ccc(-c2cc(C(F)(F)F)nn2-c2ccc(S(N)(=O)=O)cc2)cc1` [Celecoxib], for which the “growth inhibition” value was -0.0503. `N#CC[C@H](C1CCCC1)n1cc(-c2ncnc3[nH]ccc23)cn1`: the “growth inhibition” value was 0.00599. Turning to `CCc1cncnc1N1CCN(Cc2nc3ccc(C(F)(F)F)cc3[nH]2)CC1`, the “growth inhibition” value came to 0.00491. The value for `CCN(CC)C(=S)SSC(=S)N(CC)CC` [Disulfiram (Antabuse)] was 0.000112. For `CC(C)[C@H](C(=O)Nc1ccc(C(=O)NO)cc1)c1ccccc1`, the “growth inhibition” value turned out to be 0.037. With `CC(=O)O[C@]1(C(C)=O)CC[C@H]2[C@@H]3C=C(C)C4=CC(=O)CC[C@]4(C)[C@H]3CC[C@@]21C` [Megestrol Acetate], the “growth inhibition” value came to 0.0333. For the compound `COc1cc2ncnc(Nc3cccc(Br)c3)c2cc1OC`, the “growth inhibition” value is -0.0269.

As to `N#Cc1ccc(C(c2ccc(C#N)cc2)n2cncn2)cc1` [Letrozole], the “growth inhibition” value was -0.121.

For the compound `CC(=O)c1c(C)c2cnc(Nc3ccc(N4CCNCC4)cn3)nc2n(C2CCCC2)c1=O`, the “growth inhibition” value was -0.0112. The value for `COc1cccc2c1C(=O)c1c(O)c3c(c(O)c1C2=O)C[C@@](O)(C(=O)CO)C[C@@H]3O[C@H]1C[C@H](N)[C@H](O)[C@H](C)O1` [Doxorubicin (Adriamycin)] was 0.422. For the compound `CC(C)(C)c1[nH]cnc1/C=c1\[nH]c(=O)/c(=C/c2ccccc2)[nH]c1=O` [NPI-2358 (Plinabulin)], the “growth inhibition” value was 0.0693. As to `COc1cc(Nc2ncc3c(n2)-c2ccc(Cl)cc2C(c2c(F)cccc2OC)=NC3)ccc1C(=O)O` [MLN8237 (Alisertib)], the “growth inhibition” value turned out to be 0.0071. On to `O=c1[nH]cc(F)c(=O)[nH]1` [Adrucil (Fluorouracil)], for which the “growth inhibition” value was -0.0549. As to `CC(C)c1ccc(Cn2ccc3c4c(N)nc(NC5CC5)nc4ccc32)cc1`, the “growth inhibition” value was found to be 0.151. Take `CC/C(=C(\c1ccccc1)c1ccc(OCCN(C)C)cc1)c1ccccc1` [Tamoxifen Citrate (Nolvadex)]: the “growth inhibition” value came out at 0.0801. As to `Cn1cc(C2=C(c3ccc(Cl)cc3Cl)C(=O)NC2=O)c2ccccc21`, the “growth inhibition” value was -0.0696. The value for `c1ccc(-c2nn3c(c2-c2ccnc4cc(OCCN5CCOCC5)ccc24)CCC3)nc1` was 0.0114; that for `O=C(NCCS(=O)(=O)c1ccc(C(F)(F)F)cn1)c1ccc(Cl)cc1` was -0.0322. As for `Cc1ccc(S(=O)(=O)C=CC#N)cc1`, the “growth inhibition” value was found to be 0.00206. As to `CCC1=C[C@@H]2CN(C1)Cc1c([nH]c3ccccc13)[C@@](C(=O)OC)(c1cc3c(cc1OC)N(C)[C@H]1[C@@](O)(C(=O)OC)[C@H](OC(C)=O)[C@]4(CC)C=CCN5CC[C@]31[C@@H]54)C2` [Vinorelbine (Navelbine)], the “growth inhibition” value worked out at 0.489.

For the compound `Cc1cc(Nc2cc(N3CCN(C)CC3)nc(/C=C/c3ccccc3)n2)n[nH]1`, the “growth inhibition” value is -0.149. Regarding `CN(N=O)C(=O)N[C@@H](C=O)[C@@H](O)[C@H](O)[C@H](O)CO` [Streptozotocin (Zanosar)], the “growth inhibition” value was -0.0646.
